The list is not random: actives were taken first. Their share in the collection is about 3.9%.
ALR H2O2 inh = blocks human ALR sulfhydryl oxidase activity; purified ALR, DTT oxidation, H2O2 HRP-luminol luminescence; inhibition, % (concentration not given with the values); P55789; AID 485317; 3.8% of 290,000 active;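 active = mean replicate inhibition above about 79%, with every replicate also reaching it, limit read from the data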
NSD2 HMT inh = NSD2 (human) methyltransferase inhibition. 0.54% of 310,000 active. NSD2 peptide methylation, AlphaScreen, 120 min. inhibition, % at 12.5 µM; in the data active = inhibition above about 50%
Target sequence (O96028 whole entry, looked up): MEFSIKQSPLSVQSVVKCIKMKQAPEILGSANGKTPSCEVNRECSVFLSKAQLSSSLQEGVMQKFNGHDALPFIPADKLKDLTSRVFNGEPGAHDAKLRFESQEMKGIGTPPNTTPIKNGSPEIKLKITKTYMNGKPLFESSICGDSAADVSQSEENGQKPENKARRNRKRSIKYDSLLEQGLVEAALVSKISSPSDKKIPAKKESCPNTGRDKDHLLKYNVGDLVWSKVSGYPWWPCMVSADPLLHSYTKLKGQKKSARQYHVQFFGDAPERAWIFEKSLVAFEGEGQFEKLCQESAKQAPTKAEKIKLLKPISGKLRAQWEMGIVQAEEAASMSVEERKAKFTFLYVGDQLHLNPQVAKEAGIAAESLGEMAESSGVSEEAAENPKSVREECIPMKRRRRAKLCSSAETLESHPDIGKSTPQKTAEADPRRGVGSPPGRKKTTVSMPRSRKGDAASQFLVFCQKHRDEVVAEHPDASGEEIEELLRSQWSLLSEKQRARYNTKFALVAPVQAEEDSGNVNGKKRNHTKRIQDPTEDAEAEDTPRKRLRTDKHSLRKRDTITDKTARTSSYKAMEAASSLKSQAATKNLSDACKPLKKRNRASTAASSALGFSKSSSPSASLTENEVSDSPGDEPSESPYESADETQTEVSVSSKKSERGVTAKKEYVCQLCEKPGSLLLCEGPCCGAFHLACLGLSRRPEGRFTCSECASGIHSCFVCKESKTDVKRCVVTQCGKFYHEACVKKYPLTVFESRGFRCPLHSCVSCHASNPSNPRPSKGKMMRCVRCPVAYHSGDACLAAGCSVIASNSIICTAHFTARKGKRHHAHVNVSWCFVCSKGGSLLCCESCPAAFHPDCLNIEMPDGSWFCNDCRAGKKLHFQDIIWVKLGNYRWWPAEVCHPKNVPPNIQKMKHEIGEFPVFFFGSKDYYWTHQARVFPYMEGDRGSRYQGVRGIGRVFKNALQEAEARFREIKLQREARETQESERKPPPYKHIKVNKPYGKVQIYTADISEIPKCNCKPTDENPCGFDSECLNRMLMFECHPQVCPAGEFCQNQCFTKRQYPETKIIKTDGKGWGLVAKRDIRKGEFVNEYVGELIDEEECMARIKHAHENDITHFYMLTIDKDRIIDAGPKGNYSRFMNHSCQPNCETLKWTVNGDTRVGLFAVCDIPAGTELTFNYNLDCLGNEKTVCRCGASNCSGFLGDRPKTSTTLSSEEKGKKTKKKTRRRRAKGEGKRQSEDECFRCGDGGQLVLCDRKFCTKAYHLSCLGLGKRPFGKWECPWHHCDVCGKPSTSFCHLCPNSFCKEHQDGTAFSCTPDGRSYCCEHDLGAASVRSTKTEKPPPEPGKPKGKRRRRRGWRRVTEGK
Glyco luc inh = N-linked glycosylation inhibition. D54 ERlucT glycosylation luciferase reporter, 24 h; percent of 100 nM tunicamycin response. reporter increase, % at 12.5 µM. 0.23% of 360,000 active;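 active = mean luciferase reporter signal, scaled so untreated is 0 and the glycosylation-blocking control 100, at or above a set limit in every replicate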;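 also: luciferase carries N-glycosylation sites so blocking glycosylation raises the light; 0% = median of neutral control wells and 100% = median of 100 nM tunicamycin wells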
Casp6 inh = inhibitors of human caspase-6; inhibition, % at 12.5 µM; 0.53% of 350,000 active; AID 686996; purified caspase-6, Z-VEID-R110 cleavage fluorescence;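 active = mean inhibition across replicates at least about 35%, with every replicate also reaching that limit, limit read from the data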;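 also: 0% = median of neutral control wells and 100% = no fluorescence left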
CDK5 inh = inhibitors of human CDK5/p35 kinase; Q00535+Q15078; Recombinant CDK5/p35, ADP-Glo luminescence, 60 min; inhibition, % at 10 µM; 0.01% of 330,000 active; AID 488839;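 active = highest replicate inhibition of at least 50% and at least 75% of replicates reaching 50%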;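 also: plate controls were DMSO neutral control for no effect and GW8510 at 10 µM for full effect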
Mot1-301 SUMO = inhibitors of SUMOylation pathway: yeast Mot1-301 growth rescue | S. cerevisiae Mot1-301 growth rescue, ATP luminescence, 38.5C; percent above DMSO median, 100 means doubled | growth rescue, % at 18.8 µM | 1% of 320,000 active | AID 2716;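 active = every valid replicate shows activation above 250% relative to neutral control wells; inactive = the rest, any valid replicate at or below 250%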;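 also: OY570 slx delta 5 strain wells were the positive control but not used for scaling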
Yeast Mot1 SUMO = inhibits SUMO pathway, affecting Mot1-301 yeast growth | 2,300 tested, under 10 active | shares compounds with Mot1-301 SUMO | growth activity, percent, % at 42 µM | S. cerevisiae Mot1-301 galactose growth, ATP luminescence, 24 h; -100 = growth of slx-deleted rescue strain | AID 493004;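 active = Signal drops as the depositor expects, and the fitted half-maximal dose is no more than ten times the top valid tested dose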;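 also: more negative values mean stronger growth rescue toward the control strain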
* hit, by the source's call; . = no result given; + = active, no number.

SMILES	ALR H2O2 inh	NSD2 HMT inh	Glyco luc inh	Casp6 inh	CDK5 inh	Mot1-301 SUMO	Yeast Mot1 SUMO
Cc1sc2nc(CSCC(=O)Nc3ccc(C(F)(F)F)cc3)[nH]c(=O)c2c1C	.	0	2	2	-1	6	.
COc1ccc(OC(=O)c2ccc(Cl)cc2)c(C(C)=O)c1	-15	-4	6	.	1	408*	0
Cc1c(C(=O)NC(=S)Nc2ccccc2N2CCCC2)cccc1[N+](=O)[O-]	5	2	-3	3	-1	426*	0
CCN(CC)S(=O)(=O)c1cccc(-c2nnc(SCc3nc4ccccc4s3)o2)c1	-26	-1	-3	.	1	-22	.
Cc1cc2ncc(C(=O)N=CN(C)C)cn2n1	-4	-1	0	2	-2	498*	0
CC1c2cc3c(cc2CCN1CC(=O)Nc1ccccc1)OCCCO3 (configuration not stated)	2	.	2	-4	-1	653*	0
CCc1nccn1S(=O)(=O)c1cc(OC)ccc1OC	1	15	0	-2	-2	499*	1
Cc1noc(C)c1NC(=O)N(C)C[C@@H]1Oc2ccc(N(C)C)cc2CC(=O)N([C@H](C)CO)C[C@H]1C	.	.	.	-1	.	.	.
CSc1ncccc1C(=O)NC1CCCc2c1cnn2-c1ccc(C)c(C)c1 (configuration not stated)	4	0	-2	-1	1	458*	1
CCC(=O)Nc1ccc2c(c1)C(=O)N(C)C[C@@H](OC)[C@H](C)CN(CCc1ccccc1)[C@@H](C)CO2	.	.	.	0	.	.	.
OCCN1CN=C(Nc2nc3ccccc3o2)NC1	-1	1	1	.	0	+	0
COc1ccc(Cc2c(O)nc(SCC(=O)N3CCCCCC3)[nH]c2=O)cc1	57	0	2	.	1	-2	.
COc1cc(/C=C2/SC(=O)NC2=O)ccc1OC(=O)c1ccco1	22	0	-5	1	1	3	.
CC(C)NC(=O)Nc1ccc2c(c1)C(=O)N([C@@H](C)CO)C[C@@H](C)[C@H](CN(C)C(=O)c1ccccc1)OCCCC[C@@H](C)O2	.	.	.	0	.	.	.
O=C(CCSc1ccccc1)NNC(=O)c1ccccc1F	1	3	-1	5	1	517*	0
O=C(Nc1ccccc1)C1CC(=O)N(Cc2ccccc2)C1 (configuration not stated)	2	-3	-1	0	0	-11	.
COc1cc(C=C2NC(=O)NC2=O)ccc1O	.	0	0	-1	.	.	.
CNC[C@@H]1OCCCC[C@@H](C)Oc2ccc(NC(=O)C3CCCCC3)cc2C(=O)N([C@H](C)CO)C[C@@H]1C	.	.	.	0	.	.	.
CCC1CCCCN1CCCNC(=O)C1CCC(CNS(=O)(=O)c2c(C)cc(C)cc2C)CC1 (configuration not stated)	-1	10	-1	-10	-2	509*	0
Cc1ccc(-n2nc3c(=O)n(CCCC(=O)NCc4cccc(F)c4)nc(C)c3c2C)cc1	.	.	-1	0	-8	597*	0
CCOc1ccc(-c2nnc3n2N=C(c2ccc(OC)cc2)CS3)cc1	-13	-5	3	.	-3	13	.
C[C@H]1CN([C@@H](C)CO)C(=O)c2cccc(NS(C)(=O)=O)c2O[C@H]1CN(C)Cc1ccc(Cl)c(Cl)c1	.	.	.	4	.	.	.
Fc1ccccc1N1CCN(c2nnnn2-c2ccccc2)CC1	-3	7	0	3	1	7	.
CC(C)=CC(=O)N1CCCC(N2CCN(c3ccc(F)cc3)CC2)C1 (configuration not stated)	.	-1	0	0	0	+	-1
CCOc1ccc(NC(=O)C2CC(=O)N3CCCN=C3S2)cc1 (configuration not stated)	-9	0	4	.	-1	+	0
SMILES	ALR H2O2 inh	NSD2 HMT inh	Glyco luc inh	Casp6 inh	CDK5 inh	Mot1-301 SUMO	Yeast Mot1 SUMO
O=C1CN(C(=O)COC(=O)CCNS(=O)(=O)c2ccc(Cl)cc2)c2ccccc2N1	3	5	7	1	-3	365*	0
O=C1/C(=C/c2cccnc2)SC(=S)N1c1ccccc1	-4	-1	1	0	1	23	.
CCN1CCN(CC(=O)N2N=CCC2c2ccccc2)CC1 (configuration not stated)	-5	1	0	-1	3	805*	0
Cc1ccc(C(=O)N/C(=C\c2cccs2)C(=O)NCc2ccncc2)cc1	-5	0	3	.	-1	612*	1
Cc1ccc(N/N=C2/CCCNC2=O)cc1	90*	22	-1	.	-1	528*	0
NNc1nc2sc3c(c2c(=O)n1-c1ccccc1)CCCC3	13	1	1	1	1	639*	0
CCn1c(-c2ccccc2)c(C(=O)CC#N)c2ccccc21	-18	0	2	-2	3	373*	0
CCOc1ccc(CCNC(=O)COC(=O)COc2ccc(C(C)=O)cc2)cc1OCC	-7	-2	0	-1	0	+	-1
O=C(c1cccnc1)N1CCCC(Nc2ccc(F)cc2)C1 (configuration not stated)	53	0	0	-9	1	595*	0
COc1ccc(-c2cc(CC3(C(=O)O)CCN(C(=O)OC(C)(C)C)CC3)on2)c(OC)c1	-21	.	1	-2	0	381*	1
CC(=O)N(C)C[C@H]1Oc2ncc(C#Cc3ccccc3F)cc2C(=O)N([C@H](C)CO)C[C@@H]1C	.	.	.	2	.	.	.
O=C(C[C@H]1CC[C@H](NS(=O)(=O)c2ccccc2)[C@H](CO)O1)N1CCC(Cc2ccccc2)CC1	.	.	.	1	.	.	.
Cc1cccnc1NC1CCCCC1	0	-2	2	1	3	0	.
O=c1c2ccccc2ncn1-c1ccc(Cl)cc1Cl	-12	-2	-2	2	.	747*	1
O=C(CCC(F)(F)F)N1CCCC(CO)(CCc2ccccc2)C1 (configuration not stated)	-8	1	0	-6	-1	738*	1
O=C(NCC[C@@H]1CC[C@H](NS(=O)(=O)c2cccc(F)c2)[C@H](CO)O1)C1CCC1	.	.	.	-1	.	.	.
